An excerpt weighted towards active compounds, which were near 9.4% of everything screened.
HPGD block = HPGD (human) dehydrogenase inhibition; P15428; purified HPGD, NADH fluorescence kinetic, PGE2 substrate; Potency, µM, for inactives: at the top dose activity change, negative = inhibition, most hits filed as inhibitors; hit rate 4.3% among 150,000; AID 894; active = well fitted inhibition curve with a large enough effect, not every such curve was filed as active; inconclusive = small, poorly fitted or top-dose-only effect, or another doubt; inactive = no such curve, though single readings can be large or run the other way; also: potency is read from the fitted curve at half-maximal effect; % is scaled to controls: 0 for no effect and ±100 for the full control effect
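NADH formation kinetics: reaction with 30 uM PGE2 and 1 mM NAD+ (final), 20 nM enzyme, Tris-HCl pH 8 with Tween 20, after 15 min compound preincubation at room temperature. Fluorescence change, last versus first of five reads.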
ALDH1A1 block = inhibitors of human aldehyde dehydrogenase 1A1. AID 1030. Purified ALDH1A1, NADH fluorescence, propionaldehyde substrate. Potency, µM (titrated, usually from 75.3 µM), without a hit: at the highest dose activity, negative = inhibition, usual class: inhibitors. hit rate 7.3% among 220,000; active = well fitted inhibition curve with a large enough effect, not every such curve was filed as active; inconclusive = small, poorly fitted or top-dose-only effect, or another doubt; inactive = no such curve, though single readings can be large or run the other way;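 also: potency is read from the fitted curve at half-maximal effect; plate controls were no enzyme wells and a reference inhibitor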
Target sequence (P00352 whole entry, looked up): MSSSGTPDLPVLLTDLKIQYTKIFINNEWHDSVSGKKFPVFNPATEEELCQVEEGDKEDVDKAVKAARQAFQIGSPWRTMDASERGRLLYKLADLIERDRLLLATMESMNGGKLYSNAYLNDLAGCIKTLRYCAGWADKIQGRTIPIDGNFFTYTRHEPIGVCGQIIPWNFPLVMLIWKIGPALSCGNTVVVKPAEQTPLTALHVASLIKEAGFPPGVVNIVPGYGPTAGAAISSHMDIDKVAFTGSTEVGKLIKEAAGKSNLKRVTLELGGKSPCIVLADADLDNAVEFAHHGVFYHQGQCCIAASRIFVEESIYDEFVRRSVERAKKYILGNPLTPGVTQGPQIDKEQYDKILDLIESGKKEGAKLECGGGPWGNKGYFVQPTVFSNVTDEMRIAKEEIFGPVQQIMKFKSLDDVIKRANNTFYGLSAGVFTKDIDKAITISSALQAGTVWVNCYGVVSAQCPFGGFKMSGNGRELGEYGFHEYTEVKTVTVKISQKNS
IMPase cell inh = cell-permeable inhibitors of inositol monophosphatase (IMPase) | CHO-M1 cells, IP1 accumulation, HTRF TR-FRET ratio | P97697 | 120,000 tested, under 10 active | inhibition (IP1 accumulation), % at 46.1 µM; active = well fitted curve in the direction sought with a large enough effect in the signal ratio, not every such curve was filed as active; inconclusive = small, poorly fitted or top-dose-only effect, or a change in a side signal; inactive = no such curve, though single readings can be large or run the other way; the % refers to the signal ratio;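 also: cells stimulated with carbachol in lithium chloride buffer; plate controls were DMSO basal wells for no effect and reference inhibitor wells for full effect; higher means more IMPase inhibition seen as more IP1 and lower FRET ratio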
Target sequence (P97697 whole entry, looked up): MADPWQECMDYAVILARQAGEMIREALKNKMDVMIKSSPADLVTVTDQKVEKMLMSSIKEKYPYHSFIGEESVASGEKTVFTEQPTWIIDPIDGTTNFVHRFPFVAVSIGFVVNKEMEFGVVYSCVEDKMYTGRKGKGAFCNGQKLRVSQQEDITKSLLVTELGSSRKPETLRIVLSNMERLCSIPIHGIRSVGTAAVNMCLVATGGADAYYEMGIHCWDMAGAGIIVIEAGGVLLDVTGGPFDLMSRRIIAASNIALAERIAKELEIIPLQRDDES
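CHO-M1 cells (CHO stably expressing M1 receptor), compound up to 46 uM final, stimulated with carbachol (50 uM as added) in buffer with 50mM LiCl, pH 7.4, 30 min at 37C. Cytosolic IP1 read by TR-FRET; AC50 from Hill fits.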
HTT ATP protect = protects HTT-Q103 PC12 cells, measured by ATP. Potency, µM (top dose mostly 56.4 µM), for inactives: cytoprotection (ATP increase), hits mostly activators. AID 1471. hit rate 0.14% among 230,000. PC12 HTT-Q103 induced, cytoprotection, ATP luminescence, 40 h; also: potency is read from the fitted curve at half-maximal effect; % of control where 0% means no effect; nearly all actives have a fitted effect of over 45% in size
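Huntington model: PC12 line, ecdysone-inducible HTTQ103 exon1–GFP, tebufenozide 100 nM. Test articles in a dose series. Endpoint luminescence from cellular ATP.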
HttQ103 aggreg = reduces HttQ103-GFP aggregates in PC12 cells; PC12 HttQ103-GFP aggregates, Acumen cytometry, 40 h; Potency, µM (titrated, usually from 46.1 µM), for inactives: at the top dose activity change, negative = inhibition, most hits filed as inhibitors; hit rate 1.1% among 220,000; AID 1688; also: potency is read from the fitted curve at half-maximal effect; % is scaled to controls: 0 for no effect and ±100 for the full control effect; nearly all actives have a fitted effect of over 60% in size
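Using laser scanning cytometry, GFP-positive aggregates were counted after lysis of PC12 cells induced with 100 nM tebufenozide to express HTT exon 1 Q103–GFP. Compounds were tested in titration.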
IMPase Li cell = membrane-permeable IMPase blocker, potentiated with lithium; CHO-M1 cells, IP1 TR-FRET (IP-One), carbachol + lithium; Potency, µM (doses to about 59.4 µM), inactives show at the highest dose activity, negative = IMPase inhibition, actives largely listed as inhibitors; hit rate 0.35% among 210,000; AID 1457;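 also: IP1 builds up when IMPase is blocked and the TR-FRET signal falls; potency is read from the fitted curve at half-maximal effect; plate controls were basal vehicle for no effect and high inhibitor control for full effect; nearly all actives have a fitted effect of over 50% in size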
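Concentration–response in CHO-M1 cells, lithium-potentiated; 30 min at 37C. IP1 detected by competitive TR-FRET after 10 min lysis at RT. Hill-fitted AC50.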
* = called active by the depositor; ? = inconclusive; nt = not tested or not shown; ! = repeats disagree; [ ] = another dose, or the depositor's remark. Unless noted, calls follow the shape of the dose curve; as a rule, active = well fitted curve in the direction sought with a large enough effect; inconclusive = small, poorly fitted or top-dose-only effect, or another doubt; inactive = no such curve, though single readings can be large; an effect the other way counts as inactive or inconclusive.

SMILES	HPGD block	ALDH1A1 block	IMPase cell inh	HTT ATP protect	HttQ103 aggreg	IMPase Li cell
CC(=O)c1c(C)[nH]c(C(=O)CSc2nnc(-c3cccs3)n2Cc2ccccc2)c1C	?	13µM*	11	?	-2%	-40%[38.3 µM]
CC(NC(=O)OCc1ccccc1)C(=O)Oc1cc2oc(=O)cc(-c3ccccc3)c2cc1Cl (centres undefined)	?	?	-19	-2%[10 µM]	8.9µM*	1%
c1cc2[nH]snc2c2nc(C3CC3)nc12	-25%	-9%	3	10%	11µM*	-9%[38.3 µM]
CN(C)CCCNC(=O)c1ccc(Cc2nc3ccccc3[nH]2)cc1	-10%	2%	nt	nt	nt	nt
CNC(=O)CN(C1CCCCC1)S(=O)(=O)c1ccc(OC)c(Cl)c1	-8%	1%	-4	1%[10 µM]	7%	6%[38.3 µM]
O=C(O)c1cc(Br)ccc1NN=C1CCCCC1	25µM*	?	nt	-10%[10 µM]	-18%	-3%
CC1CC(C)CN(C(=O)c2ccc(CNc3c(N4CCCC4)c(=O)c3=O)cc2)C1 (centres undefined)	nt	nt	nt	-9%[10 µM]	-29%[9.22 µM]	nt
O=C(NCC1COc2ccccc2O1)C1CCC(CNc2c(N3CCCCC3)c(=O)c2=O)CC1 (centres undefined)	14µM*	1%	1	5%	-7%	-9%[38.3 µM]
Cc1ccccc1OCC(O)Cn1c(SC(C)C)nc2c1c(=O)[nH]c(=O)n2C (centres undefined)	14µM*	7.1µM*	-1	-10%	-6%	6%[38.3 µM]
CC(Oc1ccc(Cl)cc1Cl)c1nc(-c2ccc(NC(=O)c3cccnc3)cc2)no1 (centres undefined)	-25%	3%	1	-41%	7.9µM*	42%[38.3 µM]
COc1ccc2c(=O)c3c(=O)n(Cc4ccco4)c(C(C)C)nc3oc2c1	-28%	9.5µM*	-4	-14%[10 µM]	-14%	-4%
O=C(CCl)N(Cc1ccccc1)c1ccccc1	nt	0.079µM*	nt	-22%[10 µM]	?	7%
COc1ccc(C(=O)OC2CC3CC[C@H](C2)N3C(C)=O)cc1OC (some centres undefined)	0%	9%	nt	-1%	nt	9%
O=C(Nc1ccccc1)Nc1cc(S(=O)(=O)N2CCOCC2)ccc1N1CCCC1	14µM*	?	nt	-10%[10 µM]	-3%	?
Cc1ccc2cc(C(c3nnnn3Cc3ccccc3)N3CCN(c4ccccc4)CC3)c(=O)[nH]c2c1 (centres undefined)	-9%	25µM*	-1	0%	26%	30%[38.3 µM]
CC(=O)Nc1ccc(C2=NN(Cc3nnc(-c4ccccc4)o3)C(=O)SC2)cc1	5µM*	-10%	nt	nt	-8%	8%
O=C(N/N=C/c1cc(Cl)cc([N+](=O)[O-])c1O)c1cc(-c2ccccn2)nc2ccccc12	nt	nt	nt	5%[10 µM]	-10%[9.22 µM]	nt
COc1ccc(CC(=O)N2CCN(c3ccccn3)CC2)cc1OC	?	?	1	15%	-1%	19%[38.3 µM]
N[C@H](CCCC(=O)O)C(=O)O	nt	nt	3	-16%[1.9 µM]	nt	nt
Cc1ccc(C(=O)/C=C/c2ccc(-c3ccc(C)cc3)o2)cc1	7.1µM*	0.71µM*	nt	-5%[10 µM]	-14%	6%
O=C(NN=C1CCCCCCC1)c1ccc2ccccc2n1	nt	1.6µM*	nt	-11%[10 µM]	14%	25%
CC(C)[C@H](NC(=O)OC(C)(C)C)c1nnc(S(=O)(=O)Cc2c(F)cccc2Cl)o1	5µM*	0%	-3	-115%	10µM*	48%[38.3 µM]
CS(=O)(=O)Nc1cccc(-c2nccc(NCc3cccs3)n2)c1	nt	?	nt	-19%	nt	-3%
C=C1c2ccccc2O[C@H](C(=O)OCC)[C@@H]1C1CCCCC1 (tested in a mixture with another compound)	?	?	nt	-37%	nt	21%
Cc1ccc(OCc2ccc(C(=O)N3CCOCC3)cc2)cc1C	25µM*	0%	12	-4%	-24%	31%[38.3 µM]
SMILES	HPGD block	ALDH1A1 block	IMPase cell inh	HTT ATP protect	HttQ103 aggreg	IMPase Li cell
Cc1cc(C(F)F)n2nc(C(=O)Nc3ccc(C(C)C)cc3)nc2n1	nt	nt	5	nt	nt	nt
COc1ccc(C(=O)c2cc([N+](=O)[O-])ccc2N2CCCC2)cc1	-5%	-2%	nt	-19%[10 µM]	-3%	20%
COCCNC(=O)CSc1nc2cc(OC)c(OC)cc2c(=O)n1CCc1ccc(S(N)(=O)=O)cc1	nt	-3%	nt	-10%	1%	1%
CC1CCC(C(=O)O)NC1c1cccc(N2CCOCC2)c1 (centres undefined)	nt	-3%[13.5 µM]	nt	-16%[10 µM]	nt	nt
C[C@H](O)[C@@H]1C(=O)N2C(C(=O)O)=C(SCCN=CN)C[C@@H]12	-10%	-2%[20.9 µM]	-5[20.6 µM]	-4%[40.3 µM]	5%[20.6 µM]	3%
Cc1cc(S(=O)(=O)Nc2cccc(C(=O)O)c2)c(C)c(S(=O)(=O)c2ccccc2)c1	nt	nt	0	nt	nt	nt
O=c1cc(-c2ccc([N+](=O)[O-])cc2)nc2cc(-c3ccc(F)cc3)[nH]n12	-23%	7.9µM*	nt	-5%[10 µM]	-9%	-3%
O=C(COC(=O)c1ccco1)NCc1ccc2c(c1)OCO2	nt	nt	nt	26%[10 µM]	6%[9.22 µM]	nt
CN1CCN(c2ncc3nc(-c4ccc(F)cc4)c(=O)n(Cc4cccs4)c3n2)CC1	nt	?	nt	-74%	nt	38%
Cc1ccc2c(C)cc(=S)[nH]c2c1	nt	-11%	nt	5%	-3%	-12%
Cc1ccc(-n2c(SCC3CCCCO3)nnc2-c2ccco2)cc1 (centres undefined)	16µM*	?	-17	-3%	-1%	28%[38.3 µM]
CC(=O)c1c(C)[nH]c(C(=O)OCc2ccccc2)c1C	-5%	11%	nt	23%[10 µM]	-11%	3%
Clc1ccc(OCc2nn3c(-c4ccccc4)nnc3s2)c(Cl)c1	?	?	-9	3%[10 µM]	8%	2%
C#CC[N+]1(CC#Cc2ccccc2)CCCCC1	nt	-3%	nt	-17%	-5%	8%
Cc1cc(C)n(-c2nc3c(c(=O)[nH]c(=O)n3C)n2Cc2cccc(Br)c2)n1	16µM*	0%	-11	19%[0.074 µM]	5%	-9%[38.3 µM]
O=C(Nc1ccc(C(F)(F)F)cc1)c1csc(-c2ccncc2)n1	nt	-6%	nt	-19%	-1%	13%
Cc1ccc(C#CC[N+]2(CC#Cc3ccc(C)cc3)CCCCC2)cc1	-6%	4%	-10	-17%[10 µM]	11µM*	26%
O=C(CC1SC(=Nc2ccccc2)N(Cc2ccccn2)C1=O)Nc1ccc(Br)cc1 (centres undefined)	?	7.1µM*	nt	30%[10 µM]	10%	-2%
COc1ccc(C(=O)N2CCC[C@@]3(CCN(Cc4ccncc4)C3)C2)cc1	35µM*	28µM*	nt	?	nt	21%
O=C(COC(=O)c1cc(-c2cccs2)nc2ccccc12)NCc1ccco1	?	?	-14	-8%[10 µM]	12%[9.22 µM]	7.9µM*
O=C(NC(=S)NCc1cccnc1)c1ccccc1	-1%	-2%	nt	0%[10 µM]	-7%	4%
Cn1c(=O)c2c(nc(N3CCC(C(N)=O)CC3)n2CCSc2nc3ccccc3s2)n(C)c1=O	-2%	2%	-2	4%	-12%	5%[38.3 µM]
CCCc1nc2sc3c(N4CCCCC4)ncnc3c2c2c1CCCC2	nt	nt	-6	nt	nt	nt
COc1ccc(NC(=S)Nc2ccc3nc(C)c(C)nc3c2)cc1	-8%	-3%	-1	5%	-2%	4%[38.3 µM]

Screens as filed in PubChem.
